The structures appear in SMILES notation. About 2,400 (1.1%) of roughly 220,000 compounds were called active. The entries come from a sample that favours actives as a whole. Unmarked numbers belong to inactive results.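 Rule for the calls: active = inhibition above the campaign mean plus 3 SD over all tested compounds (cut at about 24% in these data); inactive = the rest.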

This assay is described as follows: viability loss in Ba/F3 EpoR-JAK2V617F cells – cell-based, luminescence, JAK2V617F inhibitor project, primary screen (AID 1446).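 Note: cytokine-independent growth of Ba/F3 cells driven by EpoR plus mutant JAK2; 0% = DMSO-treated cells and 100% = JAK inhibitor I control.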 As to conditions: ATP luminescence, at 5.6 µM, stronger effect = higher value.
As a reminder, the inhibition is the change of the read-out against control, counted positive when it falls. Turning to `CC(C)(C)c1ccc(CCC2OCC(CN3CCOCC3)O2)cc1` (configuration not stated), the inhibition is 0.42%. With `Cc1cc([N+](=O)[O-])ccc1NC(=O)c1ccc(NC(=O)C(C)C)cc1` the figure was 0.7%; with `O=C(C[n+]1cc(-c2ccc(Cl)c(Cl)c2)n2c1CCC2)c1cccs1`, 4.8%.

Take `CSc1nnc(-c2ccc(C(F)(F)F)cn2)o1`: the inhibition is -4.69%. Regarding `Cc1ccc(S(=O)(=O)N(C)c2ccc(OCC(=O)NC3=NCCS3)cc2)cc1`, the inhibition is 4.42%. Turning to `Cc1nc(C(=O)N2CCCC(C(=O)c3ccc(Cl)cc3)C2)cs1` (configuration not stated), the inhibition is -2.53%.

As to `O=C(O)CS/C(=C\c1ccc(F)cc1)c1nc2ccccc2s1`, the inhibition is -2.1%. With `COCCCNC(=O)C1CCN(c2ccc(N3CCOCC3)nn2)CC1` the figure was -2.04%; with `CN(Cc1nc2ccc(F)cc2[nH]1)Cc1nc(CC2CC2)no1`, -1.61%. With `Fc1ccc(COc2ccc(-c3nnco3)cc2)cc1` the figure was -2.6%; with `COc1ccc(F)cc1S(=O)(=O)Nc1ccc2c(c1)OCO2`, 0.08%; with `CCCCCCCCn1c2c(c(=N)c3c1CCC3)CCCC2`, 101% (active). As for `O=C(Nc1ccccc1-c1ccccc1)c1cccs1`, the inhibition was 6.54%. With `COc1ccc(N=Nc2ccc(O)c(P(=O)(c3ccccc3)c3ccccc3)c2)cc1` the figure was -0.59%; with `Cc1nc2c(ncn2-c2ccccc2)c(=O)n1NC(=O)CN1CCCC1`, -1.07%.

In the case of `CCOc1cc(/C=C2/C(=N)N3OC(C)=CC3=NC2=O)ccc1OC`, the inhibition is 1.56%. Regarding `Oc1ccc2ccccc2c1N=Nc1nccs1`, the inhibition is 98.2% (active).

Regarding `CN(C)c1ccc(/C=N/N(Cc2ccccc2)c2ccccc2)cc1`, the inhibition is 3.41%. With `Cc1ccc2sc(NNC(=O)c3ccc4c(c3)OCCO4)nc2c1C` the figure was -3.73%; with `CN(Cc1ccc2nsnc2c1)Cc1nc(Cc2cccc(F)c2)no1`, 47.5% (active). Turning to `Cc1ccc(-c2c[n+](CC(=O)Nc3ccccc3)c3n2CCC3)cc1`, the inhibition is -4.7%. As to `Cc1c(Cl)c([N+](=O)[O-])nn1CCCC(=O)NC(C)c1ccccc1` (configuration not stated), the inhibition was 0.46%.

Regarding `CC(C)c1nc2ccc(C(=O)O)cc2[nH]1`, the inhibition was -2.92%. With `CC1(C)C2CC=C(/C=N/NC(=O)C3CC3)C1C2` (configuration not stated) the figure was -1.08%; with `CN(C)c1cc[n+](Cc2ccccc2)cc1`, 87.3% (active). With `COc1ccc(Nc2cc(=O)n(-c3ccccc3)c3c2c(=O)n(C)c(=O)n3C)cc1` the figure was 0.16%; with `CC(C)c1ccc(Nc2nnc(SCC(=O)c3nnc(-c4ccccc4)o3)s2)cc1`, 0.01%. On to `OCC1(Cc2ccccc2C(F)(F)F)CCN(Cc2ccncc2)CC1`, for which the inhibition is 3.31%. With `CCOC(=O)C(=Cc1ccccc1OC)C(=O)OCC` the figure was -2.52%. With `CCc1cccc(NC(=O)CCNS(=O)(=O)c2cccc3nonc23)c1` the figure was -3.57%; with `COc1ccc(NC(=O)/C(Cl)=C(/Cl)S(=O)Cc2ccc(C)cc2)cn1` (configuration not stated), 100% (active). With `COc1ccc(-c2cc(C(=O)NCc3ccco3)no2)cc1OC` the figure was -1.88%; with `Nc1nc(NC(=O)/C=C/c2ccc(F)cc2)nn1-c1ccccc1`, 1.73%; with `Cc1cc(C)c(NC(=S)N2CCCC2C(=O)O)c(C)c1` (configuration not stated), -0.43%.

`COc1ccc2nc(Nc3nc4ccc(NC(C)=O)cc4s3)sc2c1`: the inhibition is -4.43%. With `Cc1ccccc1NC(=O)CN1C(=O)N/C(=C\c2cccn2-c2cccc(C(=O)O)c2)C1=O` the figure was 0.8%; with `COc1cccc(C(=O)Nc2ccc(N3CCCC3)cc2)c1`, 59.5% (active); with `CCOC(=O)c1ccc(NC(=O)Cn2nnc(-c3ccc(C)cc3)n2)cc1`, -1.34%.

With `CC(C)(C)C(=O)OCc1nc(-c2ccc(O)c(O)c2)cs1`, the inhibition was 83.4% (active). With `CN(C)c1ccc(Nc2c3c4c(cccc4n(C)c2=O)C(=O)c2ccccc2-3)cc1` the figure was 2.4%; with `O=C(Nc1ccccc1Cl)c1ccc2nsnc2c1`, 0.05%.

Take `CC(C)[C@@H]1NC(=O)c2cc([N+](=O)[O-])cc(I)c2NCCC[C@@H](C(=O)NC(CC(=O)O)C(N)=O)NC(=O)[C@H](CO)NC1=O` (some centres not stated): the inhibition was 1.14%. Turning to `O=C(Cc1ccc2c(c1)CCCC2)Nc1ccccc1Cl`, the inhibition is 3.77%. With `O=c1[nH]c2ccccc2s1` the figure was 1.22%; with `c1ccc(-c2ccc3c(c2)NC(C2Nc4cc(-c5ccccc5)ccc4O2)O3)cc1` (configuration not stated), -3.19%; with `CC(NC(=O)C(=O)Nc1nccs1)c1ccccc1` (configuration not stated), -0.5%.

For the compound `Cc1cc(C(=O)CCl)c(C)n1CC1COc2ccccc2O1` (configuration not stated), the inhibition was 2.03%. With `COc1ccc(NS(=O)(=O)c2ccc(Oc3c(C#N)cccc3C#N)cc2)cc1` the figure was 40.8% (active); with `N#Cc1ccc(OCc2nnc(-c3ccc([N+](=O)[O-])cc3)o2)cc1`, 1.03%; with `Cn1c(=O)c2c(nc(NCCc3ccccc3)n2Cc2ccccc2)n(C)c1=O`, 1.54%. With `Nn1c(SCc2ccccc2)nnc1C1CCCCC1` the figure was -0.47%.

For `Cc1ccc(N(C(=O)c2ccc(S(=O)(=O)N(C)C)cc2)C2C=CS(=O)(=O)C2)cc1` (configuration not stated), the inhibition was -0.1%. With `COc1ccccc1N1CCN(Cc2ccc(OC)c3ccccc23)CC1` the figure was 26.8% (active). With `CCN1/C(=C\c2ccc3ccccc3[n+]2CC)Sc2cc(C)ccc21` the figure was 99.7% (active). Consider `COc1ccc(Cc2nnc(N/N=C/c3ccccc3O)[nH]c2=O)cc1OC`, for which the inhibition is 24.2% (active).

As to `CC(C)CNC(=O)COC(=O)/C=C/c1ccco1`, the inhibition was -3.59%. As to `Cc1nn(-c2ccccc2)c(NC(=O)c2cccs2)c(-c2ccc(Cl)cc2)c1=O`, the inhibition was -2.34%. With `COc1ccc(C(=O)CSc2nnc(NC(=O)C3CC(=O)N(c4cccc(OC)c4)C3)s2)cc1` (configuration not stated) the figure was 0.22%; with `COc1ccc(-c2cc(C(F)(F)F)nc(SCC(=O)Nc3ccc4c(c3)OCO4)n2)cc1OC`, 2.59%.

Turning to `CC1=NOC(=O)/C1=C\c1ccccc1`, the inhibition is -4.85%. With `Cc1nnc(N/N=C/c2ccccn2)[nH]c1=O` the figure was -4.34%. With `CCOC(=O)C1=C(N)N2C(=O)C(C)SC2=C(C(=O)OCC)C1c1cc(OC)c(OC)c(OC)c1` (configuration not stated) the figure was 80.7% (active). With `COc1ccc(N2CCN(C(=O)CCSCc3ccccc3F)CC2)cc1` the figure was -2.23%; with `CCCCN1C(=O)CCC(C(=O)O)C1c1ccc(OC)cc1` (configuration not stated), -6.4%.

In the case of `O=C(CN1CCCCC1)Nc1ccccc1Cl`, the inhibition was 1.81%. With `c1ccc2c(c1)CSc1sccc1C2=C1CCNCC1` the figure was 45.9% (active); with `CC(C)CN1CCNC(=O)C1CC(=O)N(C)CC1CCOCC1` (configuration not stated), -1.14%; with `Cc1ccc(NC(=O)CC(=O)Nc2ccc(C)cc2)cc1`, -3.42%. With `COc1ccc(OC(C)C(=O)NCCc2nc3ccccc3[nH]2)cc1` (configuration not stated) the figure was -2.24%. With `O=C(Oc1ccccc1Cl)c1ccc(N2CCOCC2)c([N+](=O)[O-])c1` the figure was 0.46%; with `COc1cccc(-n2c(=O)c3c(C)c(C(=O)N(C)C)sc3n(CC(=O)NCCc3ccc(OC)c(OC)c3)c2=O)c1`, 3.31%. For `COc1ccccc1Nc1nc(N)nc(CSC(=S)N2CCOCC2)n1`, the inhibition is 0.7%. Take `CCOC(=O)c1cnc(Nc2nc3ccccc3o2)nc1CSC(=S)N1CCCCC1`: the inhibition is -2.9%. As to `Cc1ccc(O)c(CNc2nc3ccccc3n2C)c1`, the inhibition is 1.4%.

As for `CC(=O)NC(=S)Nc1ccc(NC(=S)NC(=O)c2ccc([N+](=O)[O-])cc2)cc1`, the inhibition was -4.8%.

Regarding `Cc1onc(C(=O)NN)c1-c1csc(COc2ccccc2)n1`, the inhibition was 3.97%.

As to `CCc1ccc(NC(=O)N2CCN(c3ccccc3)CC2)cc1`, the inhibition is 0.49%.

For the compound `c1ccc(Cc2cc[n+](Cc3ccccc3)cc2)cc1`, the inhibition is 52.6% (active).

Turning to `CSc1sc(C(=O)NC(=O)NCc2cccnc2)c(C)c1-c1ccon1`, the inhibition was -1.98%. For the compound `COc1ccc(Nc2oc(-c3ccccc3Cl)nc2C#N)cc1`, the inhibition was 50.8% (active). With `OCCN1CCN(C(=S)c2ccc(-c3ccccc3)cc2)CC1` the figure was -5.03%; with `CCN(CC)CCOC(=O)c1ccc(NC(=O)CNC(=O)c2ccccc2)cc1`, 0.68%; with `Cc1c(/C=N\NC(=O)c2cc3ccccc3o2)c2ccccc2n1C`, 34.8% (active). With `Cc1ccc(N(C(=O)Cc2cccs2)C2C=CS(=O)(=O)C2)cc1Cl` (configuration not stated) the figure was 3.93%; with `CCn1c2ccccc2c2cc(CC(N)=O)ccc21`, 2.78%. With `Cc1ccc(NC(=S)N(CCCN2CCC(C)CC2)Cc2ccco2)cc1` the figure was 25.4% (active); with `CC(C)C(=O)Nc1oc(-c2ccccc2)cc1C#N`, 0.17%. In the case of `O=c1cc(-c2ccccc2)[nH]c2cc(F)ccc12`, the inhibition was 70.7% (active). With `Nc1nc(SC23CC4CC(CC(C4)C2)C3)ns1` the figure was -4.14%; with `Cc1cc(C)nc(SCC(=O)N(C)C)n1`, -5.1%. With `Cc1cccc(-[n+]2c(-c3cccc(Br)c3)[nH]c3nc4ccccc4nc32)c1` the figure was -1.46%. With `COc1ccc(C(=O)C[n+]2ccc(C)cc2)cc1` the figure was -3%.

With `Cc1nccn1CC(=O)N/N=C/c1ccc(O)c(O)c1`, the inhibition is -3.5%. With `CCCNc1c(N)c(=O)c1=O` the figure was 1.36%; with `O=C(N/N=C/c1coc2ccccc2c1=O)c1cc2ccccc2o1`, 2.09%; with `Cc1ccc(Nc2c3c(nc4ccccc24)CCC3)cc1`, 4.72%. With `NNC(=O)c1oc2nc(-c3ccccc3)cc(-c3ccco3)c2c1N` the figure was -4.49%.

(Values after PubChem BioAssay AID1446 (The Scripps Research Institute Molecular Screening Center, 2008).)
